Screening results (PubChem)
CHRM1 PAM = human M1 muscarinic receptor positive allosteric modulators, primary screen, CHO-K1 cells, Fluo-8 calcium fluorescence, 1536-well; AID 588819, 2011; activation, % at 3 µM; hit rate 0.088% among 360,000; CHO-K1 hM1, ACh EC20; 0% = ACh EC20, 100% = maximal ACh; in the data active means activation above about 19%, passing the limit was not always enough
Target sequence (P11229 whole entry, looked up): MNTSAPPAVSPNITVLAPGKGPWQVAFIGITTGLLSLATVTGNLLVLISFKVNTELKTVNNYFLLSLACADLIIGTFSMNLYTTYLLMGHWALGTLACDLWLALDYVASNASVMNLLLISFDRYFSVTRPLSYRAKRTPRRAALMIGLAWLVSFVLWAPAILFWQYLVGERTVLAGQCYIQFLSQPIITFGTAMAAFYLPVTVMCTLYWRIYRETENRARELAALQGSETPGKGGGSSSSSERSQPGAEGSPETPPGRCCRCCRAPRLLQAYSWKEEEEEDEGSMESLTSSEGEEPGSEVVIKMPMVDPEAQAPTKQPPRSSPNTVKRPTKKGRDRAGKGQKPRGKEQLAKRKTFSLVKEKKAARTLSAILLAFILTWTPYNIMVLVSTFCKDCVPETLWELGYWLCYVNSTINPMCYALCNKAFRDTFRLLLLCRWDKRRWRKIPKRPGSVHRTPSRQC
CHRM1 antagonist = human M1 muscarinic receptor antagonists, primary screen, CHO-K1 cells, Fluo-8 calcium fluorescence, 1536-well; inhibition, % at 3 µM; hit rate 1.3% among 360,000; Muscarinic acetylcholine receptor M1 (Homo sapiens), P11229; CHO-K1 hM1, ACh EC80 antagonist;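 active means percent inhibition above its own plate's cutoff, namely the mean of that plate's compound wells plus 3 SD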;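 further: peak over basal fluorescence ratio during 140 s after agonist addition; 0% = ACh EC80 plus DMSO and 100% = DMSO alone without agonist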
CHO-K1 Ca antag = M1 antagonist counterscreen hit in parental CHO-K1 cells | hit rate 0.6% among 360,000 | inhibition, % at 3 µM | AID 602250 | ATP-induced calcium, Fluo-8 fluorescence;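 active means inhibition above a per-plate cutoff, the plate's mean sample inhibition plus 3 SD, cut at about 24% in these data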;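 further: 0% = DMSO plus EC80 ATP and 100% = DMSO alone without ATP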
CHO-K1 Ca PAM = nonselective calcium activators in parental CHO-K1 cells, primary screen, counter-screen for M1 PAM project, cell-based, Fluo-8 calcium fluorescence, full deck, 1536-well; ATP EC20; 0% at ATP EC20, 100% at ATP max; activation, % at 3 µM; hit rate 0.02% among 360,000;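 active means activation above the run cutoff, the mean activation of all test compounds plus 3 SD, cut at about 40% in these data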;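 further: peak over basal fluorescence ratio in a 140 s read after ATP addition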
CHRM1 agonist = human M1 muscarinic receptor agonists, primary screen, Fluo-8 calcium fluorescence, CHO-K1 cells, HTS | Muscarinic acetylcholine receptor M1 (Homo sapiens), P11229 | CHO-K1 hM1, agonist mode; 0% DMSO, 100% acetylcholine EC100 | activation, % at 3 µM | hit rate 0.33% among 360,000;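 active means activation above the run's mean compound activation plus 3 SD, cut at about 16% in these data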;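 further: peak over basal fluorescence ratio within a 140 s kinetic read after compound addition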
M1 ag parental = counter-screen for M1 agonists: effect in parental CHO-K1 cells | Fluo-8 calcium fluorescence; scaled to maximal ATP response, vehicle zero | AID 602248, 2012 | hit rate 0.48% among 360,000 | activation, % at 3 µM; in the data active means activation above about 15%;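 further: untransfected CHO-K1 host cells lacking M1 receptor as counterscreen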
Numbers without * were called inactive. Most compounds without a hit are left out; they make up all but 2.4% or so of the library.

SMILES	CHRM1 PAM	CHRM1 antagonist	CHO-K1 Ca antag	CHO-K1 Ca PAM	CHRM1 agonist	M1 ag parental
COc1ccc(/C=C/CN2CCC(CO)(Cc3ccccc3Cl)CC2)cc1	-31	31*	2	4	-9	4
C=CCOC(=O)C1=C(C)OC(N)=C(C#N)C1c1ccccc1F (configuration not stated)	5	-5	-10	-7	-5	-1
CS(=O)(=O)N(CC(=O)Nc1c(F)cccc1F)c1ccc(C23CC4CC(CC(C4)C2)C3)cc1	5	11	-15	9	21*	1
CN(C)S(=O)(=O)c1ccc(C(=O)Nc2nc(-c3cc4ccccc4o3)cs2)cc1	-12	24*	10	2	1	4
c1ccc2c(c1)CCc1ccccc1C2=C1CCNCC1	-25	100*	-3	7	-7	1
CCOC(=O)c1[nH]c2ccc(OC)cc2c1NC(=O)CN1CCc2ccccc2C1	-9	23*	17	4	-2	4
COc1ccc(-c2oc(NC(=O)CSc3ncn[nH]3)c(C#N)c2-c2ccc(OC)cc2)cc1	3	-8	0	9	-2	0
COC(=O)C1=C(C)NC2=C(C(=O)CCC2)C1c1ccc(-c2ccsc2C(=O)OC)o1 (configuration not stated)	-3	6	23	-17	25*	4
C=CCn1c(=O)[nH]c2cc(C(=O)N3CCN(c4cccc(Cl)c4)CC3)ccc2c1=O	-23	21*	6	5	-5	3
CC12CCC(C(=O)NNC(=O)c3ccccc3)(OC1=O)C2(C)C (configuration not stated)	5	-6	18	-20	-3	0
O=C(N/N=C/c1ccco1)c1cc([N+](=O)[O-])cc([N+](=O)[O-])c1	8	-5	0	8	-4	0
Cc1ccc(NC(=O)C2(C)CCN2C(=O)Cc2ccc(-c3ccccc3)cc2)cc1 (configuration not stated)	-15	20	5	13	19*	8
N#C/C(=C\c1ccc(O)c([N+](=O)[O-])c1)c1nc2ccccc2s1	-10	18	29*	-10	2	14
Cc1cccc(/C=N/NC(=O)c2ccc(Br)cc2)c1	5	3	7	15	-7	17*
OC[C@@H]1CN(Cc2ccc(F)cc2)C[C@H](n2cnc3c(N4CCCC4)ncnc32)O1	10	-18	-5	1	2	1
O=S(=O)(Nc1cccnc1)c1ccc(C2CCCCC2)cc1	-19	27*	22	9	6	10
COc1ccc(C(=O)N[C@H]2CCCCNC2=O)cc1OC1CCN(C(C)C)CC1	-5	5	-5	-16	-5	0
N#C/C(N=Nc1ccccc1O)=N\Nc1ccccc1O	-12	25	10	4	1	16*
CC(C)Oc1cc(N)c(Cl)cc1Cl	-3	0	21	-10	-9	0
Cc1cccc(C)c1NC(=O)c1cc(S(=O)(=O)N2CCc3ccccc32)cn1C	-4	-1	2	0	-5	1
CCOC(=O)c1ccccc1NC(=O)CN(c1ccccc1C)S(C)(=O)=O	8	-4	30*	-5	-3	0
CCn1c(-c2ccccc2Cl)nn(CC(=O)Nc2ccc(OC)cc2)c1=S	6	-5	-1	13	-3	1
C=CCNC(=O)CN1C(=O)NC(C)(c2ccc(OC)cc2)C1=O (configuration not stated)	-1	-2	-3	-14	0	1
O=C(C1CCN(Cc2ccc(Cl)cc2)CC1)N1CCN(C(c2ccccc2)c2ccccc2)CC1	-27	99*	-2	-4	-7	1
COC(=O)C1=C(C)NC(C)=C(C(=O)OC)C1c1ccccc1OCc1c(C)no[n+]1[O-]	22*	-13	-13	32	-4	0
SMILES	CHRM1 PAM	CHRM1 antagonist	CHO-K1 Ca antag	CHO-K1 Ca PAM	CHRM1 agonist	M1 ag parental
CCOc1ccc2[nH]c(=O)c(C(c3nnnn3C3CCCCC3)N3CCN(C)CC3)cc2c1 (configuration not stated)	-3	15	6	-5	-5	0
CN(C)c1ccc(-c2cc(NC=O)c3ncc(-c4ccc(F)c(Cl)c4)n3c2)cc1	-14	17	5	11	11	20*
CCN=C1SC(CC(=O)NCC)C(=O)N1CC (configuration not stated)	0	-26	15	-5	0	0
COc1ccccc1CN1CCC(CNS(=O)(=O)c2cc(-c3cc(C)no3)ccc2C)CC1	-24	66*	-23	7	-3	6
COc1ccc(OC)c(NC(=O)C2(C)CCN2C(=O)C2(c3ccccc3)CCCC2)c1 (configuration not stated)	2	-7	-6	17	-3	-1
CC1CCCN(Cc2ccc(OCc3ccccc3)cc2)C1 (configuration not stated)	-30	73*	-8	-3	-9	1
N#C/C(=N\Nc1ccccc1)C(N)=S	16	-12	18	3	6	6
COc1ccc(-c2ccnc3nc(N4CCOCC4)nn23)cc1	-3	3	24*	-7	-1	0
Cc1cc(/C=C2/SC(=O)NC2=O)c(C)n1-c1ccc(N2CCOCC2)cc1	2	-3	-9	35	20*	12
CC1CCCC(NC(=O)CN2C(=O)NC(c3ccccc3)(c3ccccc3)C2=O)C1C (configuration not stated)	-7	17	-4	-4	-7	-1
O=C1CCC/C(=N/NC(=O)c2ccc(CN3c4cccc5cccc(c45)S3(=O)=O)cc2)C1	5	-7	3	7	19*	1
Cc1nn(C)c(C)c1N1C(=O)c2cccc3c(N)ccc(c23)C1=O	-22	35*	31*	-10	90*	63*
CCOc1ccc(NC(=O)c2ccc(F)cc2F)cc1	1	2	-14	9	-7	-1
Cc1ccc(OCCNC(=O)CCNC(=O)c2ccc(Cl)cc2)cc1	9	-6	-5	22	-4	0
CC(C)(C)c1cc2cccnc2n1Cc1cccc(Cl)c1	-12	31*	-8	0	-5	0
CCOCCCn1cc(C(=O)c2cc(Br)ccc2O)cc(C#N)c1=O	12	-4	-5	11	-4	3
Cc1ccc2c(c1)C(=O)C(=O)N2Cc1ccc(Br)cc1	9	0	1	-8	21*	0
